SMILES strings stand for the structures.

Experiment [1] relates to Proto-oncogene tyrosine-protein kinase receptor Ret (Homo sapiens), P07949 [Y791F]. The settings on record: at 1 µM.
The target of experiment [2] is Macrophage-stimulating protein receptor (Homo sapiens) (UniProt Q04912). The settings on record: at 0.1 µM.
Experiment [3] has the same target. Conditions: at 1 µM.
In experiment [4] the target is Proto-oncogene tyrosine-protein kinase ROS (Homo sapiens) (UniProt P08922). The settings on record: at 0.1 µM.
The target is the same in experiment [5]. Conditions: at 1 µM.
In experiment [6] the target is Proto-oncogene tyrosine-protein kinase Src (Homo sapiens) (UniProt P12931). Conditions: at 0.1 µM.
Experiment [7] shares this target. Conditions: at 1 µM.
Experiment [8] has as its target Tyrosine-protein kinase Srms (Homo sapiens) (UniProt Q9H3Y6). The settings on record: at 0.1 µM.
The target is the same in experiment [9]. Conditions: at 1 µM.
In experiment [10] the target is Tyrosine-protein kinase SYK (Homo sapiens) (UniProt P43405). The settings on record: at 0.1 µM.
For experiment [11] the target is unchanged. The settings on record: at 1 µM.
The target in experiment [12] is T1, Tyrosine-protein kinase Tec (Homo sapiens) (UniProt P42680).
T1 sequence (whole entry): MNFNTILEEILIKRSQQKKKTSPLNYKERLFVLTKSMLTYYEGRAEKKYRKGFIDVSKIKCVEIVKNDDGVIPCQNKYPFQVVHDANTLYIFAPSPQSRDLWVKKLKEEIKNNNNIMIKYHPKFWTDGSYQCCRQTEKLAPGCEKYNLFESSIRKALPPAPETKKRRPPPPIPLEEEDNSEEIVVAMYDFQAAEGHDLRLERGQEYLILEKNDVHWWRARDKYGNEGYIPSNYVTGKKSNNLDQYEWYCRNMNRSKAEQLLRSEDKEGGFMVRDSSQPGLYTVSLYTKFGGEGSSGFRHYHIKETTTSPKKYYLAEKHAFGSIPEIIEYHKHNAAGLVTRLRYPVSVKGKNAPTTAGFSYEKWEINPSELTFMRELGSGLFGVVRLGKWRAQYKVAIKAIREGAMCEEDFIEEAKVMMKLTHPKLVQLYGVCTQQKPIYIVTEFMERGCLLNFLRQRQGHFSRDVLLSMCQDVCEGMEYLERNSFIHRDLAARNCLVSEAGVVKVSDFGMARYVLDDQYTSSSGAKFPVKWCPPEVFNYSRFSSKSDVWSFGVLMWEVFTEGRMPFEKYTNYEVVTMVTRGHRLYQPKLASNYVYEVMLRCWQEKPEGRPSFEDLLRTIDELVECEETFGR
Conditions: at 0.1 µM.

Experiment [13] addresses T1, Tyrosine-protein kinase Tec (Homo sapiens). Conditions: at 1 µM.
In experiment [14] the target is Angiopoietin-1 receptor (Homo sapiens) (UniProt Q02763). Conditions: at 0.1 µM.
Experiment [15] has the same target. Conditions: at 1 µM.
The target of experiment [16] is T2, Non-receptor tyrosine-protein kinase TNK1 (Homo sapiens) (UniProt Q13470).
T2 sequence (whole entry): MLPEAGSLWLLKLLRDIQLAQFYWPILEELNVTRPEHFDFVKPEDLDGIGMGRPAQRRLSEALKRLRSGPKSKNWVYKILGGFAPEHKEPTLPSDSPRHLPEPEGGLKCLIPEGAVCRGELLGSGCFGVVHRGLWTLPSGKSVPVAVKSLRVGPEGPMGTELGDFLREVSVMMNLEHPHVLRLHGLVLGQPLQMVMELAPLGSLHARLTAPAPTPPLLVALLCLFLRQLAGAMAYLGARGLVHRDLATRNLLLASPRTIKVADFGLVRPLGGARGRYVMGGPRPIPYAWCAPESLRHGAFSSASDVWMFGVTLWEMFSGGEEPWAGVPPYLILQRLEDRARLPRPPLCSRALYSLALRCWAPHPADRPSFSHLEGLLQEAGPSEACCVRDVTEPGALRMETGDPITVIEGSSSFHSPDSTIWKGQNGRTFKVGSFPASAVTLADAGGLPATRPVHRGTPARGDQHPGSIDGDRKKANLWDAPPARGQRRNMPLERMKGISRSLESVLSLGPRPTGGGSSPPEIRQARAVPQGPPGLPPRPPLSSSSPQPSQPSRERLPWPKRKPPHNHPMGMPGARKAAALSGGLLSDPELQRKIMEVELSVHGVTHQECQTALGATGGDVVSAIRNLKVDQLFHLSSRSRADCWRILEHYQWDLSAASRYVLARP
Conditions: at 0.1 µM.

The target of experiment [17] is T2, Non-receptor tyrosine-protein kinase TNK1 (Homo sapiens). The settings on record: at 1 µM.
Experiment [18] has as its target Activated CDC42 kinase 1 (Homo sapiens) (UniProt Q07912). Conditions: at 0.1 µM.
Experiment [19] shares this target. Conditions: at 1 µM.
Experiment [20] deals with High affinity nerve growth factor receptor (Homo sapiens) (UniProt P04629). The settings on record: at 0.1 µM.

Activated CDC42 kinase 1 (Homo sapiens), sequence (Q07912 whole entry, looked up): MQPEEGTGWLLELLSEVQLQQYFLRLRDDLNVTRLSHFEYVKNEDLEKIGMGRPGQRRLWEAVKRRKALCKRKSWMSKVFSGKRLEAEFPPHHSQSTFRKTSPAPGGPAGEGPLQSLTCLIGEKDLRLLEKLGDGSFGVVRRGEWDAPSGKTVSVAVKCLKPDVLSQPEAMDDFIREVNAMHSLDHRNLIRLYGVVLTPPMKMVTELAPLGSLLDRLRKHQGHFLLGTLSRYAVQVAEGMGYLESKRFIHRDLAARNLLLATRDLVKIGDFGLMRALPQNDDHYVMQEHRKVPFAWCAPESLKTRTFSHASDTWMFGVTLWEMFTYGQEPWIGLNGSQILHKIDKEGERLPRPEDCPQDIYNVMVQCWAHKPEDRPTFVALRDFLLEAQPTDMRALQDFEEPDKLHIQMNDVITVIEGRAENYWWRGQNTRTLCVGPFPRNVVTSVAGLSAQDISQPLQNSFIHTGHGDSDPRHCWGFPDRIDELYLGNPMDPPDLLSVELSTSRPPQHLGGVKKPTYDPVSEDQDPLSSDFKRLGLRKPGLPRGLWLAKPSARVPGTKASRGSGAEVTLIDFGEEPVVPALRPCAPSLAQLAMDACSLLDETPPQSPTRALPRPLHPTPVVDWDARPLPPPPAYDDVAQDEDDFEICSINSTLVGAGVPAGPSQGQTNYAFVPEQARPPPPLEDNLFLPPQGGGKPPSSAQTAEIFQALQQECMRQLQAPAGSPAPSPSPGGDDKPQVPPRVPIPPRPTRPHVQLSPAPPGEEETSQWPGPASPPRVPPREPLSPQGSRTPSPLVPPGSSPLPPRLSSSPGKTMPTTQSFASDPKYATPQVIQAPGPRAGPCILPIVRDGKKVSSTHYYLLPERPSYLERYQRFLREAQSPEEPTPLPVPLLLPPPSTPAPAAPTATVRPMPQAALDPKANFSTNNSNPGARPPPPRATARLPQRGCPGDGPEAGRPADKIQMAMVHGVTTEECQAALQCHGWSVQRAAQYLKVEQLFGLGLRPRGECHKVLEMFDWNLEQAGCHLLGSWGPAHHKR
Proto-oncogene tyrosine-protein kinase ROS (Homo sapiens), sequence (P08922 whole entry): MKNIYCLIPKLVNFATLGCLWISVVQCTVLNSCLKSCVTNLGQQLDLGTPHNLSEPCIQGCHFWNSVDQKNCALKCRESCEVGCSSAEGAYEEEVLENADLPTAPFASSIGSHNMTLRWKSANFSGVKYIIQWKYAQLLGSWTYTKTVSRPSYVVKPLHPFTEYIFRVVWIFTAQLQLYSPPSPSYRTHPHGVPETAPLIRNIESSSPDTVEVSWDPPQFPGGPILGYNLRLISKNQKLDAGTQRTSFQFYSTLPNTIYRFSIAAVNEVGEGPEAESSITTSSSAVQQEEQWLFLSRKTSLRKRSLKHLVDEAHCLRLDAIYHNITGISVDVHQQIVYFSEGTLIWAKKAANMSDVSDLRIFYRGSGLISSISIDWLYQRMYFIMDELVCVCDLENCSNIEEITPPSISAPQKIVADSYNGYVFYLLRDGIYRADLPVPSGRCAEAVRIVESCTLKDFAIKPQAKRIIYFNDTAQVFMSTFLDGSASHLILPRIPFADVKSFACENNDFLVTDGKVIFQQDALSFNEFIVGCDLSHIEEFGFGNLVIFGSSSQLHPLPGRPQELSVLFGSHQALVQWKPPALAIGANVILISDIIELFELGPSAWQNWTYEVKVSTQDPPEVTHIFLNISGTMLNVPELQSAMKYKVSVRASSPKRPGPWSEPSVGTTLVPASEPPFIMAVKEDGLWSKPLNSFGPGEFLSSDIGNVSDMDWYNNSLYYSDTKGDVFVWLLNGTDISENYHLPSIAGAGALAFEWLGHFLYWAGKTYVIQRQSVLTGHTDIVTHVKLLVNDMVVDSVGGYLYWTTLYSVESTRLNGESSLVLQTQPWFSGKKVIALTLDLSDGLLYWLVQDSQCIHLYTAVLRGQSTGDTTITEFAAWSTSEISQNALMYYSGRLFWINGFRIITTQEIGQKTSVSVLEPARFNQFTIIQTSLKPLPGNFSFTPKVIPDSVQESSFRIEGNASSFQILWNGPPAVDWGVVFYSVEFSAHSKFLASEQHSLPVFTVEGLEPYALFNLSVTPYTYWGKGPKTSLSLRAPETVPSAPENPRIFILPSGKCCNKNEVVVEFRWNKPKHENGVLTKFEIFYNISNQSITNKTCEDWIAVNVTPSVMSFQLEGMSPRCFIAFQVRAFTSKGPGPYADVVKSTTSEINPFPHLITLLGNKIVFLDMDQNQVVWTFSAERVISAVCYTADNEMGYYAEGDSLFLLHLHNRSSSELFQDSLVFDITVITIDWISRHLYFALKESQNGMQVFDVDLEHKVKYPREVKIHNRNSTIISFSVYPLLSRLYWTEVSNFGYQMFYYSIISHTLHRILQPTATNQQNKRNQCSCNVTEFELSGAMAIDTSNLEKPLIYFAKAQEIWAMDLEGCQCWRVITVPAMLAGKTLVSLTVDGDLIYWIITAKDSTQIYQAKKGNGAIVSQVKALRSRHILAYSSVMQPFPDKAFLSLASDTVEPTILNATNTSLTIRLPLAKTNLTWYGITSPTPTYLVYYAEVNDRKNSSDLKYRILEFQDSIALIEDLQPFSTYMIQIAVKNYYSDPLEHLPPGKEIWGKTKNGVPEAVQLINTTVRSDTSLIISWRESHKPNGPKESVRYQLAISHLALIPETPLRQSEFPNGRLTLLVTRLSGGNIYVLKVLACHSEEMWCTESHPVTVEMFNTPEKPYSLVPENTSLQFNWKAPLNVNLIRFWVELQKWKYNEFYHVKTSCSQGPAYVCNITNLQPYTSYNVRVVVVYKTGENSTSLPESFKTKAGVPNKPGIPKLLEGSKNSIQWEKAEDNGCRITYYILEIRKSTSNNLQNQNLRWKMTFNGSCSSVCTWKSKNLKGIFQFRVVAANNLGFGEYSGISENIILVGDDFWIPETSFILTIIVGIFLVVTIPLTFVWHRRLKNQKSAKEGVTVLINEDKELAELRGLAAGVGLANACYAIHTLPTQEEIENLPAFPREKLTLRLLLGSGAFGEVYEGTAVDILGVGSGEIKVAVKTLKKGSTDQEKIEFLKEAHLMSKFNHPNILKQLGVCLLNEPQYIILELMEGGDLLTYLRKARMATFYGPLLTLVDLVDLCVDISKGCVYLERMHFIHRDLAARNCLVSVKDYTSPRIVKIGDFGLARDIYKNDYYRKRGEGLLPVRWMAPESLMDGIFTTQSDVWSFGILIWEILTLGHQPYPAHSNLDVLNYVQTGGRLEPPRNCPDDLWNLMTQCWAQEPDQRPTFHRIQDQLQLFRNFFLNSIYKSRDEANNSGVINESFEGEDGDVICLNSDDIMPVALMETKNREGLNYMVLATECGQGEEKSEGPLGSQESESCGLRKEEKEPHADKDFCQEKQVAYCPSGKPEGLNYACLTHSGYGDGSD
Proto-oncogene tyrosine-protein kinase receptor Ret (Homo sapiens), P07949 [Y791F], sequence (P07949 whole entry Y791F): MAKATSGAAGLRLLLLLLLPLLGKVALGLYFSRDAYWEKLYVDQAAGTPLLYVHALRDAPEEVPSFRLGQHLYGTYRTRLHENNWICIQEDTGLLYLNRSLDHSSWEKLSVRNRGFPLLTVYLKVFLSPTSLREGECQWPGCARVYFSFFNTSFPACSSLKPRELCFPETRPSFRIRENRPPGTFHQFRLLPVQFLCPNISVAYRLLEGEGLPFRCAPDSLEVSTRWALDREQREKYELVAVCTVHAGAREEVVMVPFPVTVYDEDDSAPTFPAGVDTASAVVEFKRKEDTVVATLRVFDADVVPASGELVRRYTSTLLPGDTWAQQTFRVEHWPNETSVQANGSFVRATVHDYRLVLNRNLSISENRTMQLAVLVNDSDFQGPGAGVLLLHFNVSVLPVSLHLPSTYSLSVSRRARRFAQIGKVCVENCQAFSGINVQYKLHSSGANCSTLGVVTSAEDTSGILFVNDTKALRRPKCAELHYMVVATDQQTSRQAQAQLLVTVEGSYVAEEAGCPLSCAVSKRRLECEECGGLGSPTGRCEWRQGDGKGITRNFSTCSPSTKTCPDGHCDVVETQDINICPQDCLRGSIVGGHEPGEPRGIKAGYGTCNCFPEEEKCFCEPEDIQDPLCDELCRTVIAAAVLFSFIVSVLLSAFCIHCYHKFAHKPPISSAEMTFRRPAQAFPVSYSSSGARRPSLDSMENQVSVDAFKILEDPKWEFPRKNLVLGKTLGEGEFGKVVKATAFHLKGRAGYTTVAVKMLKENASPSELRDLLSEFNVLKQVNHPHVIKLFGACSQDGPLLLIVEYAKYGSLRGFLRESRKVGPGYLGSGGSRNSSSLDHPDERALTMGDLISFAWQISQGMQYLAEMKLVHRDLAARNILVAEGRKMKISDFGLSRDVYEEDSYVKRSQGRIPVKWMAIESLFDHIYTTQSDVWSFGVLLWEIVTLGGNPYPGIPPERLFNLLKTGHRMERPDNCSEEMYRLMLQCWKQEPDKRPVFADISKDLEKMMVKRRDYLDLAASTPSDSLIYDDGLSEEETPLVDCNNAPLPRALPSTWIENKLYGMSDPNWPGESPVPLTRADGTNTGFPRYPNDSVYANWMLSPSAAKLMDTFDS
Tyrosine-protein kinase Srms (Homo sapiens), sequence (Q9H3Y6 whole entry): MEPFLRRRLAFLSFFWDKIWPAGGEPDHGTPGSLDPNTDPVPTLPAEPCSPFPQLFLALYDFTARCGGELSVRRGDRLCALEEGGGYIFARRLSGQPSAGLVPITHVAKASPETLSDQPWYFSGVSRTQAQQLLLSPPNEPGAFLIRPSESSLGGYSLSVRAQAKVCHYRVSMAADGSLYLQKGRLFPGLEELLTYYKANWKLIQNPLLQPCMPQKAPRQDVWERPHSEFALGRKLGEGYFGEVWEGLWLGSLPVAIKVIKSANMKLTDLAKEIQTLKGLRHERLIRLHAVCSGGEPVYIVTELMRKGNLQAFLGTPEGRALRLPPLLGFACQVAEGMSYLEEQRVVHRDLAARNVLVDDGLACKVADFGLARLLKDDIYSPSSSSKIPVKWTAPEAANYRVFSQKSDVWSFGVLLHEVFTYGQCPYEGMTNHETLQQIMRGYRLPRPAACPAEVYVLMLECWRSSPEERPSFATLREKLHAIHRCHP

The term inhibition denotes the relative decrease from the control value, in per cent. `NC(=O)c1cc(-c2ccncc2)cc(-c2ccccc2)c1N`: the inhibition was 42.3% in experiment [1]; 4.63% in experiment [2]; 2.14% in experiment [3]; 5.79% in experiment [4]; 14.7% in experiment [5]; 10.4% in [6]. Further, the inhibition in experiment [7] was 59.8%; in experiment [8], 0.18%; in experiment [9], 5.81%; in experiment [10], -0.73%; in experiment [11] it was 1.64%; in experiment [12], 18.5%. Moreover, the inhibition worked out at 58.7% in experiment [13]; 3.02% in [14]; 6.28% in experiment [15]; 1.93% in experiment [16]; 6.5% in experiment [17]; 1.25% in experiment [18]. In addition, the inhibition in experiment [19] is 7.25%; in experiment [20] it was 1.66%.

Regarding `Fc1ccc(-c2ncn(C3CCNCC3)c2-c2ccnc(Oc3ccc(F)c(F)c3)n2)cc1`, the inhibition worked out at 9.54% in experiment [1]; 4.15% in [2]; 2.54% in [3]; 5.19% in [4]; 4.41% in [5]; 5.82% in [6]. Moreover, the inhibition in [7] is 7.25%; in [8], -3.17%; in [9], -3.06%; in experiment [10], -1.2%; in experiment [11], -2.3%; in experiment [12], -2.35%. Further, the inhibition was 0.11% in [13]; 0.38% in experiment [14]; 3.09% in experiment [15]; 0.22% in experiment [16]; 4.28% in experiment [17]; -0.47% in experiment [18]. Also, the values for the inhibition in [19] and in experiment [20] were -0.07% and 2.3%, respectively.

Regarding `COc1ccc2cc(-c3c(-c4ccncc4)nc(-c4ccc([S+](C)[O-])cc4C)n3C)ccc2c1` (stereo not given), the inhibition stood at 28.3% in experiment [1]; 3.56% in [2]; 4.22% in [3]; 2.09% in experiment [4]; 6.31% in [5]; 2.64% in experiment [6]. Besides, the inhibition in [7] is 3.54%; in experiment [8], 1.97%; in [9], 6.78%; in experiment [10], -0.12%; in experiment [11], 0.6%; in experiment [12], 0.44%. The inhibition was 0.84% in experiment [13]; 76.9% in [14]; 82.2% in [15]; -3.02% in experiment [16]; 12.5% in [17]; -0.21% in [18]. Also, the results for the inhibition in [19] and in [20] were 0.9% and 0.64%, respectively.

With `NS(=O)(=O)c1ccc(Nc2cc(-c3ccc(O)c(F)c3)n[nH]2)cc1`, the inhibition is 55.5% in [1]; -1.82% in experiment [2]; 10.5% in experiment [3]; 0.96% in experiment [4]; 3.04% in experiment [5]; -0.44% in experiment [6]. Further, the inhibition in experiment [7] is 8.59%; in experiment [8], -1.1%; in experiment [9] it was 1.72%; in [10], 3.87%; in experiment [11], -1.99%; in experiment [12] it was -1.66%. The inhibition was 0.4% in experiment [13]; 2.97% in experiment [14]; 21.7% in experiment [15]; -4.31% in experiment [16]; 24.3% in [17]; -1.31% in experiment [18]. The results for the inhibition in [19] and in experiment [20] were -1.02% and 5.68%, respectively.

Consider `Nc1nccc(-c2c(-c3ccc(F)cc3)ncn2C2CCC(O)CC2)n1` (stereo not given), for which the inhibition amounted to 25.2% in experiment [1]; 3.96% in [2]; 13.3% in experiment [3]; 28.6% in experiment [4]; 76.4% in [5]; 0.34% in experiment [6]. Further, the inhibition is 18.3% in experiment [7]; -0.15% in experiment [8]; 2.5% in [9]; -1.99% in experiment [10]; 4.19% in [11]; -0.76% in experiment [12]. Moreover, the inhibition was 5.34% in [13]; -0.11% in experiment [14]; 4.5% in experiment [15]; -3.34% in [16]; 8.33% in [17]; -0.32% in [18]. Further, the inhibition in experiment [19] amounted to 0.4%; in [20], 0.87%.

Turning to `CS(=O)(=O)CCNCc1cc(-c2cc3c(Nc4ccc(OCc5cccc(F)c5)c(Cl)c4)ncnc3s2)cs1`, the inhibition in [1] amounted to 9.4%; in experiment [2] it was 2.33%; in experiment [3] it was 4%; in experiment [4], 6.34%; in experiment [5] it was 10%; in experiment [6], 10.7%. In addition, the inhibition in experiment [7] was 14.7%; in experiment [8] it was -2.71%; in [9], -1.03%; in experiment [10], -1.05%; in [11] it was 1.7%; in experiment [12], 7.25%. Besides, the inhibition in experiment [13] stood at 7%; in [14], 8.64%; in experiment [15] it was 10.7%; in experiment [16] it was 1.8%; in experiment [17], 6.39%; in experiment [18] it was 1.66%. Also, the values for the inhibition in experiment [19] and in experiment [20] were 5.79% and 2.34%, respectively.

For the origin of these results see ChEMBL document CHEMBL1961873, “Compounds: GSK PKIS; Assays: Nanosyn kinase panel” (2012).
